# Rows were chosen to be rich in hits. Some 4.6% of all compounds tested hit in one or more screens of this group.
# D1 antagonist: human D1 dopamine receptor antagonism | P21728 | actives 3.2% (n = 360,000) | AID 504652 | activity change, negative = inhibition, % at 10 µM | HEK293 TREx D1 cells, calcium flux, dopamine EC80; active compounds read low; in the data active = activity change below about -30%; note: % is set by controls: 0 for no effect and ±100 for the full control effect
# Target sequence (P21728 whole entry, looked up): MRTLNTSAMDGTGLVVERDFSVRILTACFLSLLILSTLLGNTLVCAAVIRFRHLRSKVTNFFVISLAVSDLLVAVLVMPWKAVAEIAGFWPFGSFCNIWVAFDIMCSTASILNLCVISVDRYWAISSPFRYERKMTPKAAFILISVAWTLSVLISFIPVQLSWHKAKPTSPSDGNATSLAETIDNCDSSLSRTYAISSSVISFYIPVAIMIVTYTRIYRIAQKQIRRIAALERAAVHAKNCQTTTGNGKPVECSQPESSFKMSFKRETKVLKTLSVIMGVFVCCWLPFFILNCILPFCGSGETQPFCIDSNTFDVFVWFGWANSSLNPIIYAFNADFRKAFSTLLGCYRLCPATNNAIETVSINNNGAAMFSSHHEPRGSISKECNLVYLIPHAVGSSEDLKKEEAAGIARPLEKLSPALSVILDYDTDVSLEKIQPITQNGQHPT
#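 After overnight tetracycline induction at 30 C, force-coupled D1 HEK293 cells took up a no-wash calcium dye at room temperature. Compounds were added and monitored 180 s, and the response to EC80 dopamine was then recorded.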
# TRHR agonist: activates the human TRH receptor; activation, % at 2 µM; TRHR cells, calcium flux fluo-8, FDSS agonist mode; AID 493084; actives 0.18% (n = 360,000); P34981; note: 0% is about no effect
#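 Read-out: compound-evoked intracellular calcium rise in TRHR cells, fluo-8 dye, kinetic FDSS fluorescence at 1 s/cycle following a 10-cycle baseline. Cells cultured overnight before dye loading (30 min–1.5 h, RT).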
# TRHR enhancer: allosterically enhances the human TRH receptor | enhancement, % at 2 µM | TRHR cells, fluo-8 calcium fluorescence, EC20 TRH enhancement | actives 0.66% (n = 360,000) | P34981; in the data active = enhancement above about 30%; note: 0% is about no effect
#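 TRHR-expressing cells loaded with fluo-8 calcium dye were read kinetically (ex 480/em 530) during compound addition, then stimulated with an EC20 of TRH (10 nM final). Enhancement of the Gq-mediated intracellular calcium response was scored.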
# D1 potentiator: potentiators of human D1 dopamine receptor; P21728; HEK293 TREx D1 cells, calcium flux, dopamine EC20 potentiation; potentiation, % at 10 µM; actives 0.036% (n = 360,000); AID 504651; in the data active = potentiation above about 30%; note: 0% is about no effect
# D1 agonist: activates the human D1 dopamine receptor; P21728; HEK293 T-REx D1 cells, calcium flux, agonist mode; activation, % at 2 µM; actives 1% (n = 360,000); note: 0% is about no effect
#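 Inducible HEK293 T-REx D1 cells, force-coupled to calcium signalling, were plated at 4000 cells/well with tetracycline and held overnight at 30 C. After no-wash calcium dye loading, compound-evoked calcium rise over 180 s flagged agonists.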
# An asterisk follows results filed as active; nt = no result shown; ! = not active in a repeat. Cut-off read from the data, not from the text of the source, unless noted: active = activation above about 30%; inactive = the rest.
SMILES,D1 antagonist,TRHR agonist,TRHR enhancer,D1 potentiator,D1 agonist
O=C1CSC(=S)N1/N=C/c1cc(Br)c(O)c(Br)c1,4,160*,32*,0,422*
COc1cccc(NC(=O)Nc2ccc3nc(N4CCN(C)CC4)cc(C)c3c2)c1,-11,0,-3,-5,2
O=C(NC1CCN(Cc2ccccc2)CC1)C1CCCN(S(=O)(=O)c2cccc3nonc23)C1 (stereo unspecified),-15,0,36*,-3,15
CCCCSc1nc2c(c(C(F)(F)F)c1C#N)CCC2,13,0,0,-4,-1
COc1ccc(N2CCN(S(=O)(=O)c3ccc4c(c3)CCCN4C(C)=O)CC2)cc1,-11,0,3,-5,3
CCOc1ccc(Oc2ccccc2NC(=O)CSCC(=O)Nc2cc(C)on2)cc1,-44*,0,-7,-6,13
CN(CCCC[C@H](CNCc1ccc(-c2ccccc2)cc1)N1C[C@H](c2ccccc2)N(CCc2ccc(Cl)c(Cl)c2)C(=O)C1=O)Cc1ccc(-c2ccccc2)cc1,10,0,2,2,3
O=c1c(N2CCCCC2)csc2ccc(F)cc12,-75*,0,1,5,4
CCc1ccc(-n2c(=O)c3cccnc3n2CC(=O)NCc2ccccc2)cc1,13,1,-3,-4,11
COc1ccc(C(=O)CC2(O)C(=O)N(CCc3ccccc3)c3ccc(Br)cc32)cc1OC (stereo unspecified),1,1,-17,0,4
COc1cccc(NC(=S)N2CCC(Cc3ccccc3)CC2)c1,-37*,0,0,-3,1
O=C(O)c1ccc2c(c1)C(=O)N([C@H](Cc1ccc(O)c(O)c1)C(=O)O)C2=O,-22,0,4,-8,6
Cc1ccnc(NC(=O)C2CCN(S(=O)(=O)c3ccc(Cl)c(C(F)(F)F)c3)CC2)c1,0,0,-12,-4,1
COCCn1c(-c2ccc(Br)cc2)csc1=Nc1cccnc1,-34*,-1,-9,-7,4
CCC(Sc1nc2ccncc2[nH]1)C(=O)Nc1ccc(F)cc1 (stereo unspecified),29,-1,-3,0,-2
CCn1ncc(S(=O)(=O)N2CCN(c3cccc(OC)c3)CC2)c1C,-35*,0,25,-5,4
Cc1ccc(Sc2c(C)nn(C(C)(C)C)c2OC(=O)CC(C)C)cc1,21,1,1,8,8
Cn1c(=O)c(=O)n(C)c2cc(N3CCCC3)c(NC(=O)c3ccc(C(C)(C)C)cc3)cc21,10,0,2,-2,2
Cc1ccc(CN2COc3c(Cl)cc4c(-c5ccccc5)cc(=O)oc4c3C2)cc1,-32*,3,4,-1,6
Cc1cc(C)c2c(CC(=O)N(Cc3ccc(Cl)cc3)Cc3ccco3)coc2c1,16,6,12,2,38*
CCNC(=S)NNC(=O)c1csc(C(C)C)c1,11,0,3,15,-1
CCN(CC1CCCN(CCc2cccc(OC)c2)C1)C(=O)C=C(C)C (stereo unspecified),-8,0,-2,-8,2
O=C(NCc1cccc(F)c1F)C1CCC(=O)N(C2CC2)C1 (stereo unspecified),6,1,1,-10,2
CC(C)OCCCNC(=O)C(NS(=O)(=O)c1ccc2c(c1)c(=O)n(C)c(=O)n2C)c1ccccc1 (stereo unspecified),-44*,-1,19,-1,0
C/C(=C\COc1cc(=O)[nH]c2ccccc12)CCC(O)C(C)(C)O (stereo unspecified),4,0,32*,0,-1
SMILES,D1 antagonist,TRHR agonist,TRHR enhancer,D1 potentiator,D1 agonist
O=C(CSc1ncnc2sc3c(c12)CCCC3)c1ccccc1,6,0,4,5,0
CN1C(=O)/C(=C/c2coc3ccc(O)cc3c2=O)SC1=S,13,3,1,-4,17
Cn1ccnc1SCC(=O)Nc1cccc(S(=O)(=O)N2CCCCCC2)c1,2,0,10,-2,31*
COc1cc(/C=C2\C(=N)N3N=C(S(C)(=O)=O)SC3=NC2=O)ccc1OCCOc1ccccc1C,6,1,35*,-4,4
O=C(NCc1ccccn1)c1n[nH]c(=O)c2ccccc12,12,0,16,-1,6
CCCn1nnc(NC(=O)/C=C/c2ccc(C(C)C)cc2)n1,-19,-1,3,-9,38*
CCOc1ccccc1NC(=O)Nc1ccc2nc(N3CCN(C)CC3)cc(C)c2c1,10,-1,-14,-8,2
CC12CCC(=O)N1C(C(=O)Nc1ccccc1F)CS2 (stereo unspecified),6,1,0,5,-1
O=C(NCCO)c1nc2ccccc2s1,4,0,-6,0,0
Cn1c(=O)n(CCOc2ccc([N+](=O)[O-])cc2)c2ccccc21,-59*,0,11,-12,0
N#CC1=C(N)OC2=C(CC/C2=C\c2ccc(F)cc2)C1c1ccc(F)cc1 (stereo unspecified),-58*,42*,2,7,235*
CCCCN(C)CC(O)Cn1cc(/C=C/C(=O)c2ccc(OCC)cc2)c2ccccc21 (stereo unspecified),-56*!,1,-2,-3,41*
O=C(Nc1cccnc1)Nc1ccccc1Cl,8,1,-11,1,2
CCN(CC)S(=O)(=O)c1ccc2c(c1)[nH]c(=S)n2CC,4,-1,38*,9,10
CCc1ccccc1NC(=O)Nc1cccc(F)c1,-42*,1,-2,-8,17
O=C(O)c1cc(Cl)ccc1-c1ccc(/C=C/c2cc(C(F)(F)F)[nH]c(=O)n2)o1,-14,73*,-2,9,97*
CCN1CCN(C(=O)c2cc(S(=O)(=O)Nc3ccc(S(C)(=O)=O)cc3)ccc2Cl)CC1,-47*,0,-21,-5,1
CSCCC(NC(=O)COc1ccccc1)C(=O)N1CCC(C(N)=O)CC1 (stereo unspecified),-31*,0,2,nt,1
C=CCn1c(SCc2c(F)c(F)c(F)c(F)c2F)nc(O)cc1=O,-14,0,-6,7,33*
Cc1cc(C)nc(/N=C(/NC(=O)c2ccccc2)Nc2ccccc2)n1,-5,-1,0,-10,-2
CCN(c1ccccc1)c1nnc(NC(=O)Nc2ccc(Br)c(C)c2)s1,-2,0,-6,-3,2
CC1(C)CC(=O)C2=C(C1)Nc1ccccc1N1C(=O)c3ccccc3C21 (stereo unspecified),-42*,1,-6,-2,5
Cc1cccc(-c2nc3c4ccccc4nc(NCc4ccccc4Cl)n3n2)c1,5,0,-1,-5,2
CC1CCCN(C(=O)COC(=O)/C=C/c2ccc(C(F)(F)F)cc2)C1 (stereo unspecified),-47*,0,8,-17,5
COc1ccc2c(c1)nc(SCC(=O)c1cccs1)n2C,-36*,-1,-9,-4,0
Cc1ccc(NC(=O)Nc2ccon2)cc1Cl,-31*,0,10,-11,5
Cc1ccc(CNC(=O)C2CCC(=O)N2Cc2ccccc2Cl)cc1 (stereo unspecified),-4,0,5,-2,3
O=c1oc2ccc(F)cc2cc1-c1nc(-c2cccs2)no1,-1,1,4,-3,1
